The text below walks through data of PubChem BioAssay AID1851 (National Center for Advancing Translational Sciences (NCATS), 2009).

Several values for one entry are separate records, joined by “and”; a condition that tells them apart may be missing. Equal entries are not always repeated. Among all 16,000 compounds or so, about 5,800 (36%) were called active. Roughly 23% stayed inconclusive and do not appear here. Calls follow the shape of the dose curve; as a rule, active = well fitted curve in the direction sought with a large enough effect; inconclusive = small, poorly fitted or top-dose-only effect, or effect the other way; inactive = no such curve, though single readings can be large or run the other way. This is one part of the list.
% is scaled to controls: 0 for no effect and ±100 for the full control effect.

The test deals with Cytochrome P450 2C19 (Homo sapiens) (UniProt P33261). Briefly: Cytochrome panel assay with activity outcomes. As to conditions: recombinant CYP, pro-luciferin dealkylation, luminescence, p450-cyp2c19; series mostly up to 57.1 µM; activity, negative = inhibition: at the top concentration.
Chain of Cytochrome P450 2C19 (Homo sapiens) (P33261 whole entry, looked up): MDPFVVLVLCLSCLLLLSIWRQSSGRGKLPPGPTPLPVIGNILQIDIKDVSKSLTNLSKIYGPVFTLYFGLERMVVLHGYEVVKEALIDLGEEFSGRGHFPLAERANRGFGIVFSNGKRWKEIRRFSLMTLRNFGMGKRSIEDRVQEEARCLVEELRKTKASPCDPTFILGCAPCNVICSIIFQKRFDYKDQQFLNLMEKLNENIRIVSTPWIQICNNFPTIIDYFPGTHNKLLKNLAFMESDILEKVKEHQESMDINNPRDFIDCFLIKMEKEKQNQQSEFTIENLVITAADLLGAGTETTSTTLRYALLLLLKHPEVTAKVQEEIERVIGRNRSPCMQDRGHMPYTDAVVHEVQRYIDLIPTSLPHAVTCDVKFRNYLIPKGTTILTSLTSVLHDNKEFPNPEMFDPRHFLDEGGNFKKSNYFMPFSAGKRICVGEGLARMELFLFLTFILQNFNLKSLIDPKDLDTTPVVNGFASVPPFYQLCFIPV
On to `COc1ccc2c(=O)c(-c3ccccc3C)c(C)oc2c1`, for which the AC50 was 20 µM (active).
The same measure, in the same setting: under `CNc1oc(-c2ccc(Cl)cc2)nc1C#N` stands 11.2 µM (active).
Same read-out and setting: under `CCC(CC)C(=O)Nc1ccc(C)c(O)c1` stands 14.1 µM (active).
For `COc1c(NC(C)=O)c2ccccc2c2ccccc12`, the activity, negative = inhibition was 4.06% [at 11.4 µM] (inactive).
Same read-out and setting: under `Cn1c(=O)c(-c2cccs2)nc2cnc(Oc3ccccc3)nc21` stands -28.2% (inactive).
Take `CNc1ncnc2c1ncn2[C@@H]1O[C@@H](CO)[C@H](O)[C@@H]1O`: the “activity, negative = inhibition” value was 1.57% (inactive).
As to `c1cc(CSSCc2ccncc2)ccn1`, the AC50 was 1.26 µM (active).
On the same count and under the same terms, under `O=S(=O)(c1ccccc1)N1CCC2(CCCN(c3ccccc3)C2)CC1` stands 1.58 µM (active).
On the same count and under the same terms, under `Cc1cc(C)c(S(=O)(=O)NCC2CCC(C(=O)NCc3ccc4c(c3)OCO4)CC2)c(C)c1` (configuration not stated) stands 6.31 µM (active).
Turning to `CC(C)(C)N(NC(=O)Nc1ccccc1)C(=O)c1ccccc1Cl`, the concentration at half-maximal activity (AC50) was 11.2 µM (active).
Take `c1ccc(-c2noc(CSc3nnnn3C3CCCCC3)n2)cc1`: the AC50 is 1.26 µM (active).
The same measure, in the same setting: under `O=C(Nc1ccc2ccccc2c1)[C@H]1C[C@@H]1[C@H](NP(=O)(c1ccccc1)c1ccccc1)c1ccccc1` stands 3.16 µM (active).
On to `O=C1N=C(N2CCC(Cc3ccccc3)CC2)S/C1=C/c1cn[nH]c1-c1ccccc1`, for which the half-maximal activity concentration (AC50) was 3.55 µM (active).
As for `CN(C)c1ncc2nc(-c3ccc(Cl)cc3)c(=O)n(Cc3ccc(F)cc3)c2n1`, the “activity, negative = inhibition” value is -31.2% (inactive).
Take `COC(=O)c1cc(NS(=O)(=O)c2ccc(N3CCCCCC3)c([N+](=O)[O-])c2)cc(C(=O)OC)c1`: the AC50 is 5.62 µM (active).
On the same count and under the same terms, under `Cn1ncc2c(NCCc3ccccc3)nc(Cl)nc21` stands 0.126 µM (active).
Still for that read-out and setting: under `O=C(O)C1=CC(=C(c2ccc(O)c(C(=O)O)c2)c2ccc(O)c(C(=O)O)c2)C=CC1=O` stands 25.1 µM (active).
As for `COc1ccc(Oc2ncc3nc(-c4cn(C)c5ccccc45)c(=O)n(C)c3n2)cc1`, the “activity, negative = inhibition” value is 17% (inactive).
For `COc1ccc(CCn2c3c(c(=O)[nH]c2=O)C(NC(=O)c2cccs2)(C(F)(F)F)C(=O)N3)cc1OC` (configuration not stated), the “activity, negative = inhibition” value was -27.7% (inactive).
On the same count and under the same terms, under `C[C@@H]1NC(=O)C/C=C\[C@@H](C)[C@@H]2C=C[C@H](O)[C@@H](COC(=O)[C@H](C)NC(=O)C/C=C\[C@@H](C)[C@@H]3C=C[C@H](O)[C@@H](COC1=O)O3)O2` stands -11.5% [at 11.4 µM] (inactive).
Same read-out and setting: to `Cn1c(=O)c(-c2ccccc2)nc2cncnc21` belongs -11.3% (inactive).
In the case of `CC1=CC(C)(C)NC(=S)N1c1cccc(C)c1`, the AC50 was 3.98 µM (active).
On the same count and under the same terms, under `O=C(N/N=C\c1cn(-c2ccccc2)nc1-c1ccccc1)c1ccc(Br)o1` stands 2 µM (active).
For `CC[C@H](NC(C)C)[C@H](O)c1ccc(O)c(O)c1`, the “activity, negative = inhibition” value is -17.7% (inactive).
Still for that read-out and setting: under `N[C@@H](CSC(=O)c1ccccc1)C(=O)O` stands 16.7% [at 11.4 µM] (inactive).
As for `Cc1ccc(CSC(N)=Nc2ccccc2)cc1C`, the concentration at half-maximal activity (AC50) is 2 µM (active).
As for `O=S(=O)(NCc1cc(-c2ccc(Cl)cc2)no1)c1ccc(Cl)cc1`, the half-maximal activity concentration (AC50) is 1.58 µM (active).
Take `COc1ccccc1NC(=O)CN1CCC(C(=O)c2ccc(F)cc2)CC1`: the concentration at half-maximal activity (AC50) is 5.01 µM (active).
The same measure, in the same setting: under `CC(C)CC(=O)N1CCN(Cc2cccc(F)c2)CC1` stands 3.55 µM (active).
Turning to `CCOC(=O)C(=CNc1cccc(C)c1C)C(=O)OCC`, the “activity, negative = inhibition” value was 16.7% (inactive).
`Cn1ccnc1C[C@@](C)(O)c1ccccc1`: the activity, negative = inhibition was -6.82% [at 11.4 µM] (inactive).
Consider `N#Cc1cccc(-c2nc3cnc(Oc4cccc(Cl)c4)nc3n(C3CC3)c2=O)c1`, for which the “activity, negative = inhibition” value is -30.1% (inactive).
On the same count and under the same terms, to `C[N+]1(NCC[N@@+]2(C)CCc3ccccc3C2)CCCCC1` belongs 13.4% [at 11.4 µM] (inactive); to `COC(=O)C/C=C\[C@@H](C)[C@@H](/C=N\O[C@@H](C)c1cn([C@H](CO)Cc2ccccc2)nn1)NS(=O)(=O)c1ccc(C)cc1`, 14.8% [at 11.4 µM] (inactive) and -27.5% [at 11.4 µM] (inactive).
Regarding `CC(=O)N(/N=C1\Sc2ccccc2C1=O)c1ccccc1C`, the AC50 is 4.47 µM (active).
Regarding `COc1cccc(CC(C(=O)Nc2cc(C)ccc2C)c2nn[nH]n2)c1OC` (configuration not stated), the half-maximal activity concentration (AC50) is 11.2 µM (active).
As for `CCN1CCC[C@@H](OC(=O)C(c2ccccc2)c2ccccc2)C1`, the activity, negative = inhibition was -20.1% [at 25.6 µM] (inactive).
On the same count and under the same terms, under `COC(=O)N1CCC2(CC1)CN(c1ccc(-c3ccccc3)cc1)C2` stands -11.4% (inactive).
`CC(CCc1ccccc1)NS(=O)(=O)c1ccccc1` (configuration not stated): the AC50 was 2.51 µM (active).
As for `CN(C)c1ncc2nc(-c3cccc(C#N)c3)c(=O)n(CCC#N)c2n1`, the “activity, negative = inhibition” value was 2.53% (inactive).
Turning to `O=C(Nc1ccccc1)N1CC[C@@]2(CCCN(C(=O)c3ccco3)C2)C1`, the “activity, negative = inhibition” value is -17.2% (inactive).
Take `Cc1c(-c2c(C#N)c(N)nc3c2CCCCCC3)cnn1C`: the half-maximal activity concentration (AC50) is 14.1 µM (active).
`COc1ccc(CNn2c(C)nc3ccccc3c2=O)cc1`: the half-maximal activity concentration (AC50) is 0.316 µM (active).
The same measure, in the same setting: under `COc1cccc(Cn2c(=O)c(-c3cccc(C#N)c3)nc3cnc(OC)nc32)c1` stands 10 µM (active); under `COc1ccc(C(=O)N2CCC[C@@]3(CCN(c4cccc(-c5ccccc5)c4)C3)C2)cc1`, 7.94 µM (active).
As for `O=C(CNC1CCCCCC1)Nc1ccccc1N1CCCCC1`, the AC50 was 4.47 µM (active).
Consider `CN(C)c1ncc2ncc(=O)n(Cc3ccc(F)cc3)c2n1`, for which the concentration at half-maximal activity (AC50) is 3.16 µM (active).
In the case of `C[C@@H](N)[C@@H](C)Cc1ccccc1`, the activity, negative = inhibition was -14.2% [at 11.4 µM] (inactive).
Turning to `C[C@@H](C(=O)NCc1ccccn1)[C@@H]1C[C@@]1(C)[C@@H](NC(=O)OCc1ccccc1)c1ccccc1`, the AC50 is 2.51 µM (active).
Take `O=S(=O)(Nc1ccc(Cc2ccncc2)cc1)c1ccc(Br)cc1`: the AC50 is 0.0224 µM (active).
On to `Cc1c(Cl)c(S(N)(=O)=O)cc2c1=NC=NS=2(=O)O`, for which the activity, negative = inhibition is 8.1% [at 11.4 µM] (inactive).
Still for that read-out and setting: to `O=C(Nc1cccc(F)c1)N1CCC2(CC1)CCN(C(=O)c1cnccn1)CC2` belongs 5.51% (inactive).
`COc1ccc(Oc2ncc3nc(-c4cc(F)cc(F)c4)c(=O)n(C)c3n2)cc1`: the “activity, negative = inhibition” value was 0.472% (inactive).
The same measure, in the same setting: to `Cc1cc(-c2n[nH]c(=S)o2)c(C)n1-c1ccccc1` belongs -95.6% (inactive).
On to `O=C(CSc1nnc(CNc2ccc(F)cc2)o1)OC1CCCCC1`, for which the AC50 was 11.2 µM (active).
For `C1CCC(N=C(NC23CC4CC(CC(C4)C2)C3)N2CCOCC2)CC1`, the “activity, negative = inhibition” value is 28.2% (inactive).
The same measure, in the same setting: to `Cc1cc2ccccc2c[n+]1CC(O)C[n+]1cc2ccccc2cc1C` belongs 3.92% [at 11.4 µM] (inactive).
